Compound activity (PubChem)
Nrf2 block – blocks Nrf2 signaling. A549 ARE-Fluc reporter, luciferase luminescence, 18-24 h. Potency, µM (doses to about 46 µM), for the others: at the top dose activity change, negative = inhibition, most hits filed as inhibitors. 360,000 tested, 2.1% active. AID 504444; further: potency means the concentration at half of the fitted maximal effect; on the % scale 0 is the no-effect control and ±100 the full control effect; nearly all actives have a fitted effect of over 60% in size
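Nrf2 activity is the BugLite luminescence, read 15 min after reagent at room temperature, following CellTiter-Fluor cytotoxicity readout (30 min, 37C). Compound titrations were applied for 18-24 h to 5000 A549 ARE_Fluc cells/well in 5% FBS OPTI-MEM.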
12-LOX inh – blocks human arachidonate 12S-lipoxygenase; 580,000 tested, 1.1% active; purified 12hLO, xylenol orange hydroperoxide absorbance; Potency, µM (series often up to 108 µM), for the others: at the highest dose activity change, negative = inhibition, actives largely listed as inhibitors; AID 1671190; P18054; further: potency means the concentration at half of the fitted maximal effect; on the % scale 0 is the no-effect control and ±100 the full control effect
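Purified human 12hLO (150 nM final) in 25 mM Hepes, 0.01% Triton X-100, pH 7.0 was preincubated 15 min at room temperature with compound. Then 40 uM arachidonic acid was added, 30 min. Hydroperoxide was read by Fe-XO absorbance ratio 573/405 nm.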
LDHA inh – LDHA (human) enzyme inhibition; activity change, % (values are at about 110 or 230 µM); AID 1347041; P00338; purified LDHA, NADH/diaphorase-resazurin fluorescence; hits give low values; 480,000 tested, 0.15% active; in the data active means activity change below about -30%; inconclusive means mostly about -25% to -30%;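 further: plate controls were DMSO wells for no effect and wells without enzyme for full effect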
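LDH5 2 nM; NADH 0.06 mM, pyruvate 0.2 mM; 200 mM Tris pH 7.4, EDTA, Tween-20; 5 min RT. Detection: diaphorase 0.133 mg/mL + resazurin 37 µM, fluorescence ex540/em590 at 0 and 20 min; normalized to enzyme-free and DMSO wells.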
Nrf2 activator – activators of Nrf2 (ARE) signaling | AREc32 ARE-luciferase reporter (MCF7-derived line), luminescence, 24 h | Potency, µM (doses to about 46.1 µM), inactives show at the highest dose activation, actives largely listed as activators | 410,000 tested, 0.31% active; further: potency means the concentration at half of the fitted maximal effect; % of control where 0% means no effect; nearly all actives have a fitted effect of over 65% in size
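Reporter line AREc32 (ARE-Fluc), seeded overnight in OPTI-MEM with 5% FBS; compound pin-transferred, 24 hr at 37 deg C, 5% CO2; luminescent read-out.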
IDH1 R132H inh – inhibitors of human mutant IDH1 R132H | Potency, µM (doses to about 76.6 µM), inactives show at the top dose activity change, negative = inhibition, hits mostly inhibitors | 390,000 tested, 0.093% active | O75874 | IDH1-R132H enzyme, NADPH consumption, diaphorase/resazurin fluorescence; further: potency means the concentration at half of the fitted maximal effect; on the % scale 0 is the no-effect control and ±100 the full control effect; nearly all actives have a fitted effect of over 65% in size
Target sequence (O75874 whole entry R132H, stated change not applied): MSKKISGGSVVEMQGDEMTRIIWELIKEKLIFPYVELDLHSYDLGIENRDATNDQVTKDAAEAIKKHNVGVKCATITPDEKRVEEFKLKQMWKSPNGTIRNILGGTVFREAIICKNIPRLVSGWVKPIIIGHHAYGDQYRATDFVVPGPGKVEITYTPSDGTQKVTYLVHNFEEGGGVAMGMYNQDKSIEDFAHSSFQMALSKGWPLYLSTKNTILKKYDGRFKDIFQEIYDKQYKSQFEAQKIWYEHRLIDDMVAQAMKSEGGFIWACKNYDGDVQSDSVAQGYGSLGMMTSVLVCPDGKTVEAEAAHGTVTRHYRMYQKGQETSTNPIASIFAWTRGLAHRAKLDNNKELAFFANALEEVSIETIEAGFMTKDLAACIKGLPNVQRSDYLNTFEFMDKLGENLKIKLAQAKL
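IDH1-R132H (0.5 ug/mL) preincubated 30 min with compound, then NADPH (0.016 mM) and alpha-KG (2 mM) added; 80 min at RT, pH 7.5. Remaining NADPH coupled via diaphorase/resazurin to fluorescence (540/590 nm); concentration-response curves normalized to no-enzyme control.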
A549 tox – counter-screen for Nrf2 inhibitors: cytotoxicity in A549 cells; Potency, µM (top dose mostly 46 µM), without a hit: top-dose activity change, negative = cytotoxicity, usual class: inhibitors; A549 ARE-Fluc cells, CellTiter-Fluor viability, 18-24 h; 390,000 tested, 0.16% active; further: potency means the concentration at half of the fitted maximal effect; on the % scale 0 is the no-effect control and ±100 the full control effect
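Cytotoxicity counterscreen: CellTiter-Fluor fluorescence was measured in A549 ARE_Fluc cells after 18-24 h of compound exposure in a concentration series. The subsequent BugLite luminescent read reports ARE-luciferase activity.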
Active calls of the source: *; u = inconclusive; x = not tested or not shown; ! = not confirmed by another sample; [ ] = remark or other dose. A selection: hits, their analogues and other compounds. The true share with any hit is near 2.7%. Unless noted, the call rests on the fitted dose curve; in most records, active means well fitted curve in the direction sought with a large enough effect; inconclusive means small, poorly fitted or top-dose-only effect, or another doubt; inactive means no such curve, though single readings can be large; an effect the other way counts as inactive or inconclusive.

SMILES	Nrf2 block	12-LOX inh	LDHA inh	Nrf2 activator	IDH1 R132H inh	A549 tox
CC(O)CNc1nc2c(c(=O)n(C)c(=O)n2C)n1C/C=C/c1ccccc1 (stereo not given)	23µM*	7%[57.4 µM]	-9	0%	-4%	-6%
CN(C)S(=O)(=O)c1cccc(NC(=O)c2cccc(NS(=O)(=O)c3ccccc3)c2)c1	15µM*	-5%	-6	-1%	-3%	u
Cc1cc(C)n(-c2ccc(C(=O)Nc3ccc(S(=O)(=O)NCc4ccco4)cc3)cc2)n1	26µM*	-18%	-2	-2%	3%	u
COc1ccc(CNC(=O)CCc2c(C)nc3cc(-c4ccc(OC)cc4OC)nn3c2C)cc1	-15%	-19%	-6	0%	-5%	-4%
Cc1cc(C)n(-c2ccc(C(=O)Nc3ccc(C)c(S(=O)(=O)N(C)C)c3)cc2)n1	18µM*	-16%	-4	2%	4%	u
Cc1cc(C)c(NC(=O)CCn2c(=O)c3cccn3c3ccccc32)c(C)c1	u	-29%	-5	4%	-12%	u
Cc1sc2nc[nH]c(=S)c2c1-c1ccccc1	-26%	32µM*	-5	2%	8%	-10%
c1ccc(CCNc2nc(-c3c[nH]c4ccccc34)cs2)cc1	x	45µM*	12	x	x	x
O=C(CSc1ccncc1)Nc1ccc2ccccc2c1	-5%	0%	7	1%	10%	-3%
COC(=O)c1ccc(NC(=O)CSc2nnc(COc3ccc4c(c3)CCCC4)o2)cc1	-22%	16%	-10	0%	0%	-4%
Cc1cccc(NC(=O)CN2CCc3cc4c(cc3C2)OCCCO4)c1	u	u	-8	-1%	0%	0%
c1ccc2c(c1)Nc1ccncc1S2	29µM*	86%	4	3%	-3%	-21%
O=C(COC(=O)c1cccs1)c1ccc2c(c1)-c1ccccc1C2	x	23%	1	x	x	x
COc1cccc(-c2ccc(CN3C4CCC3CN(C(=O)c3ccncc3)C4)cc2)c1	x	32%	x	x	x	x
COc1ccc(NC(=O)CC2C(=O)N(C)C(=S)N2CCc2ccc(F)cc2)cc1 (stereo not given)	23µM*	u	-2	9%	9%	u
COc1ccc(OC)c(C2CCCN2Cc2nc(-c3ccccc3Cl)no2)c1 (stereo not given)	x	51%	7	x	x	x
COC(=O)C1=C(C(=O)OC)[C@@H]2N(Cc3ccccc3)c3ccccc3[C@@]23C[C@@H](C(=O)OC)N(C(=O)c2ccc(Br)cc2)C3=N1	16µM*	x	6	-1%	-12%	-24%
CC(C)OCCCNC1=C(Cl)C(=O)c2ccccc2C1=O	u	20%	-2	26%	5%	-18%
Cc1cc(N/N=C/c2ccccc2O)c2ccccc2n1	18µM*	u	0	1%	2%	-22%
CN(Cc1ccc(OC(F)F)cc1)C(=O)/C=C/c1ccc(S(=O)(=O)N2CCOCC2)cc1	23µM*	46%	-1	2%	13%	0%
CC(=O)OC1CCC2(C=O)C3CCC4(C)CC(C5=CC(=O)OC5)CC4(O)C3CCC2(O)C1 (stereo not given)	x	u	-2	x	x	x
C#CCN(C[C@H]1[C@H](OC(=O)NCCCCCC)[C@H](OC(=O)NCCCCCC)C[C@@H](C(=O)OC)[C@H]1C(=O)OC)S(=O)(=O)c1ccc(C)cc1	x	-26%	-2	1%	-3%	x
COc1ccc(OCC(=O)Nc2c3c(nn2C(C)(C)C)CSC3)cc1	12µM*	5%	-7	1%	2%	-6%
CC(C)OC(=O)COc1ccc2cc(-c3ccccc3)c(=O)oc2c1	x	12%	8	x	x	x
CCOC(=O)C1=C(C)N=c2s/c(=C/c3ccc(OCC(=O)O)c(OC)c3)c(=O)n2C1c1ccc(Cl)cc1 (stereo not given)	0%	25µM*	2	0%	-27%	-25%
SMILES	Nrf2 block	12-LOX inh	LDHA inh	Nrf2 activator	IDH1 R132H inh	A549 tox
Cc1[nH]c2ccccc2c1C(=O)CSc1ccc2c(c1)OCCCO2	x	25µM*	5	x	x	x
Oc1c(Cl)cc(Cl)c2c1NCCC2	2%	u	30	22%	18%	7%
CCOc1ccc(NC2=NCC(=O)N2Cc2cccs2)cc1	6%	35µM*	-2	3%	8%	-5%
COc1ccc2c(-c3ccccc3)cc(SCC(=O)NC3CC3)nc2c1	x	u	0	x	x	x
CN(C)CCCN=c1cc(-c2ccccc2)oc2ccc(Cl)cc12	5%	35µM*	-1	14µM*	4%	11%
COc1ccc(CCNC(=O)c2cc3c(s2)-c2c(C)cccc2OC3)c(OC)c1	21µM*	1%	-2	1%	-3%	-6%
CN1/C(=C\C=O)C(C)(C)c2ccccc21	-26%	-2%	-4	0%	13%	2%
Cc1ccc2c(C)nc(NC3=NC(C(=O)Nc4ccc(Br)cc4)CC(=O)N3)nc2c1 (stereo not given)	x	u	-2	x	x	x
COC(=O)c1ccc(OCC(=O)c2ccc(O)cc2O)cc1	8.2µM*	-6%	2	0%	1%	0%
Clc1ccsc1-c1csc(-c2cccnc2)n1	x	7%	-8	2.2µM*	4%	u
C=CCn1c(SCc2ccc(C#N)cc2)nnc1-c1ccc(C)cc1	21µM*	-15%	2	0%	8%	3%
CC(C)c1ccc(NC(=O)C(c2ccc3c(c2)OCO3)N2CCCCC2)cc1 (stereo not given)	8%	-17%	-3	-1%	13%	-13%
Cc1ccc(S(=O)(=O)CCC(=O)Nc2sccc2C(N)=O)cc1	-6%	-2%	2	8%	2%	-8%
O=S(=O)(c1cc(F)ccc1F)N1CCN(c2ccccn2)CC1	-2%	0%	-2	0%	0%	1%
O=C(NC(=S)NC12CC3CC(CC(C3)C1)C2)c1ccc(F)cc1	u	22µM*	-6	4%	3%	4%
CCCCCn1nc(C(=O)Nc2ccc(C)c(Cl)c2)c2ccccc2c1=O	x	1%	5	x	x	x
CC(=C/c1ccccc1)/C=N/NC(=O)c1cnccn1	12%	0%	-9	0%	-8%	-6%
Cc1cc(C(=O)N2CCN(S(=O)(=O)c3ccc(Cl)cc3)CC2)on1	x	u	-8	x	x	x
COc1cccc(NC(=O)CN(C)C(=O)c2cccc(S(=O)(=O)N3CCN(c4ccccc4)CC3)c2)c1	u	122%	1	0%	0%	-1%
Cc1nc(SCCO)c([N+](=O)[O-])[nH]1	-18%	25µM*	2	0%	6%	-19%
Cc1cc(NC(=O)N(Cc2ccco2)Cc2cccs2)no1	x	u	20	x	x	x
COc1ccc(OC2CCN(S(=O)(=O)c3ccc(F)cc3)CC2)cc1	-25%	11%	1	0%	-4%	18%
Cc1ccc2nc(/N=C(\N)NC(=O)NC3CCCCC3)nc(C)c2c1	8.2µM*	149%	-3	5%	5%	23µM*
COc1cccc(C2=CC(=O)C[C@H](c3ccc(Cl)cc3)C2)c1	-23%	-2%	-5	0%	-3%	-1%
